High-throughput results from PubChem BioAssay.
D1 antagonist: antagonists of human D1 dopamine receptor; P21728; HEK293 TREx D1 cells, calcium flux, dopamine EC80; hits give low values; activity change, negative = inhibition, % at 10 µM; 360,000 compounds, 3.2% hits; AID 504652; in the data active = activity change below about -30%; note: % is set by controls: 0 for no effect and ±100 for the full control effect
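Using tetracycline-induced force-coupled D1 Hek293 cells and a calcium dye, signals were followed for 180 s after compound, then for 180 s after EC80 dopamine, to detect inhibitors.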
D1 agonist: activates the human D1 dopamine receptor | activation, % at 2 µM | AID 504660 | 360,000 compounds, 1% hits | HEK293 T-REx D1 cells, calcium flux, agonist mode | P21728; in the data active = activation above about 30%; note: 0% is about no effect
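Tetracycline-induced HEK293 TREx D1 cells, force-coupled to calcium signalling, were dye-loaded with a no-wash calcium kit. Compound was pin-added after a 10 s baseline. Fluorescence was read kinetically at 1 cycle/s for 180 s, with calcium rises flagged as agonism.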
DRD3 agonist: activates the human D3 dopamine receptor; P35462; D3R DiscoveRx beta-arrestin cells, luminescence, 90 min; 410,000 compounds, 0.58% hits; max activation, %; in the data active = max activation above about 30%; note: 0% is about no effect
Target sequence (P35462 whole entry, looked up): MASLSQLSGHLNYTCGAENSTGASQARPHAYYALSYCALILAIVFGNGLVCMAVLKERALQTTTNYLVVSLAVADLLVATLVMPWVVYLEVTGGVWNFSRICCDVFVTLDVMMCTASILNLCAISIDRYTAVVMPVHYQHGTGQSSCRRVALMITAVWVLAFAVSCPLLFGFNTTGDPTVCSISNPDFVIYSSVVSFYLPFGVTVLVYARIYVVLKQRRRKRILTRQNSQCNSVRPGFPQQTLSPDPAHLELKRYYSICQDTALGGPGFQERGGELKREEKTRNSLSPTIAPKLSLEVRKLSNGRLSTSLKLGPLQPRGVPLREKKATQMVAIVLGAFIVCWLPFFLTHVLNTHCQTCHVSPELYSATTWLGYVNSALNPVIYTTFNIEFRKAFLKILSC
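Agonist-mode cell screen: cells plated at 1500/well and incubated overnight at 37 °C, then exposed to library compounds for 90 min at 37 °C. Detection reagent was added for 30–60 min at room temperature, and luminescence was read.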
D1 potentiator: enhances dopamine response at the human D1 receptor; P21728; HEK293 TREx D1 cells, calcium flux, dopamine EC20 potentiation; potentiation, % at 10 µM; 360,000 compounds, 0.036% hits; in the data active = potentiation above about 30%; note: 0% is about no effect
DRD3 antagonist: antagonists of human D3 dopamine receptor; P35462; D3R cells, DiscoveRx beta-arrestin luminescence, antagonist mode; hits give low values; max response, negative = inhibition, %; 360,000 compounds, 2.5% hits; AID 652054; in the data active = max response below about -50%; inconclusive = no clear call, values can overlap the other calls; note: % is set by controls: 0 for no effect and ±100 for the full control effect
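Cells plated overnight at 1500 cells/well, then exposed to library compounds with dopamine controls for 90 minutes at 37 degrees C. DiscoveRx reagent added for 30–60 minutes at room temperature; luminescence read, quantitative HTS format.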
* = called active by the depositor; ? = inconclusive; · = no result shown; ! = not confirmed by another sample. Sampled rows, rich in hits. Any-hit rate of the full collection: about 6.1%.

SMILES | D1 antagonist | D1 agonist | DRD3 agonist | D1 potentiator | DRD3 antagonist
O=C(Nc1ccccc1F)c1csc(COCCO)n1 | · | · | -23.8 | · | -134.2*
Cc1cccc(NCc2nc3ccccc3n2CCOc2ccccc2C)c1 | -22.8 | 1.1 | -0.6 | 0.3 | ·
Cc1cc(C)cc(C(=O)OCC(=O)N2CCCC2)c1 | 2.7 | -1.4 | 9.2 | 3.6 | 1.2
Cc1cccc(C(=O)NNC(=S)NC(=O)c2cccs2)c1 | -5.8 | 75.7* | 0.7 | -8.5 | -3.4
CCCN(CCC)c1ccc(C2N=C(N)Nc3nc4ccccc4n32)cc1 (centres undefined) | -5.0 | -0.2 | 9.0 | -6.2 | ·
COc1cc(C23CCCN(CCC(C(C)(C)C)C2)C32OCCO2)cc(OC)c1OC (centres undefined) | · | · | -0.6 | · | -18.8
O=C(O)c1ccc2c(c1)C(=O)N(Cc1ccccc1)C2=O | -13.5 | 3.2 | -1.5 | 1.5 | -50.7*
Cc1ccc(C(C)C)c(OCCCCCN2CCOCC2)c1 | 7.9 | 1.3 | -16.6 | -10.0 | -51.9*
O=C(/C=C/c1ccc(O)c(O)c1)O[C@@H]1C[C@@](OC(=O)/C=C/c2ccc(O)c(O)c2)(C(=O)O)C[C@@H](O)[C@@H]1O | · | · | 5.1 | · | ·
COc1cc(C(=O)NC2CCN(Cc3ccccc3)CC2)cc(Cl)c1OC | -1.2 | 9.1 | -19.1 | -8.4 | -99.0*
COc1ccc(OC)c(-c2csc(NC(=O)Cc3ccccc3)n2)c1 | -27.2 | 1.8 | -5.6 | -3.5 | 4.4
O=C(O)c1ccccc1-c1ncc(-c2ccccc2)o1 | · | · | 12.1 | · | 3.9
CSc1ccc(/C=N/Nc2nc(C)cc(=O)[nH]2)cc1 | -30.2* | 3.7 | -3.7 | -11.0 | 11.8
Cc1ccc(NC(=O)CSCc2cc(=O)c3ccccc3[nH]2)c(C)c1 | 14.2 | -0.9 | 22.5 | -0.7 | ·
CC(=O)C1=C(O)C(=O)N(CCc2c[nH]c3ccccc23)C1c1cccc(O)c1 (centres undefined) | -0.4 | -1.3 | 3.9 | -1.2 | ?
C=CCS(=O)(=O)N1CCCC(C(=O)c2cccc(Cl)c2)C1 (centres undefined) | -23.0 | 0.6 | -5.9 | -2.3 | -17.6
CN(C)N(C(=O)c1cc(-c2cccs2)nn1-c1ccccc1)C1CCS(=O)(=O)C1 (centres undefined) | 23.7 | 1.0 | -9.2 | 2.7 | ?
Cc1ccc(S(=O)(=O)/N=C(/c2ccccc2)N2CCOCC2)cc1 | 12.7 | 1.7 | 35.9* | -5.0 | 7.1
COc1ccc(OCc2cc(C(=O)N(C)CCC3CCOCC3)no2)c(Cl)c1 | -41.2* | 7.3 | 0.6 | -8.0 | 5.8
CN(c1ccccc1)S(=O)(=O)c1cccc(NC(=O)CSc2n[nH]c(N)n2)c1 | -44.6* | 1.6 | 7.9 | -19.1 | 13.2
Cc1cc(C)cc(NC(=O)CCCCCN2C(=O)[C@@H]3Cc4ccccc4CN3C2=O)c1 | -39.9* | 0.2 | -10.7 | -4.5 | 1.3
C#CCOCCOCCOCCNc1nc(N2CCN(C(=O)CCCCCCCCCCNC(=O)Cn3cc(CCCCCN)nn3)CC2)nc(N2CCN(C(=O)CCCCCCCCCCNC(=O)[C@H]([C@@H](C)CC)n3cc(CCCCN=C(N)N)nn3)CC2)n1 | 12.1 | 1.7 | -33.9 | -4.0 | -63.2*
CCN(CC)CC#CCC(O)(c1ccccc1)c1ccc(Br)cc1 (centres undefined) | -39.7* | 32.2* | -8.6 | -3.6 | -24.3
O=C(/C=C/c1cccc([N+](=O)[O-])c1)c1ccco1 | -9.5 | 2.1 | -12.7 | 1.7 | ?
Cc1ccccc1N1CCN(CCN2C(=O)CC(=C3c4ccccc4-c4ccccc43)C2=O)CC1 | · | · | -5.0 | · | -64.9*
SMILES | D1 antagonist | D1 agonist | DRD3 agonist | D1 potentiator | DRD3 antagonist
CC(CC(=O)Nc1ccc2c(c1)c(=O)n(C)n2-c1ccccc1F)c1ccccc1 (centres undefined) | · | · | -21.9 | · | -89.5*
Cc1ccc(NC(=O)C2CCN(c3cc(C)nc4c(-c5ccc(Cl)cc5)c(C)nn34)CC2)c(C)c1 | 12.3 | 1.1 | 7.4 | 1.9 | ·
Cc1cccc(C)c1C(O)c1ncc(-c2cccc3ccccc23)[nH]1 (centres undefined) | · | · | 0.8 | · | -75.7*
Oc1c(C(c2ccccc2Cl)N2CCC(O)CC2)sc2nc(-c3ccco3)nn12 (centres undefined) | · | -0.6 | -11.9 | 4.2 | ·
Cc1sc2ccccc2c1CNC[C@H]1O[C@@H](n2cnc(C(N)=O)n2)[C@H](O)[C@@H]1O | · | · | 47.9* | · | 17.6
COc1ccc([C@H]2CC(=O)C=C(c3ccccc3)C2)cc1OC | -25.5 | -0.6 | 14.4 | -3.5 | 13.0
COc1cc(SC)ccc1C(=O)OCC(=O)NC(=O)NC(C)C | -66.2* | 0.9 | 11.5 | -6.6 | 13.8
C=C1C(=C/C=C2\CCC[C@]3(C)[C@@H]([C@H](C)CCCC(C)C)CC[C@@H]23)C[C@@H](O)C[C@@H]1O | · | · | 0.2 | · | ·
C[C@H]1CN([C@@H](C)CO)C(=O)CCCn2cc(nn2)CO[C@@H]1CN(C)C(=O)Nc1ccc(C(F)(F)F)cc1 | · | · | 10.3 | · | -10.4
COc1ccc(N2C(=O)N3[C@H](c4cccc(C)c4)[C@@H]4C(=O)N(Cc5ccccc5)C(=O)[C@@H]4[C@]3(Cc3ccccc3)C2=O)cc1 | -4.5 | 6.7 | 30.5* | -0.1 | -5.7
O=C(NCc1ccccc1Cl)c1cc(=O)[nH]c2ccc(S(=O)(=O)N3CCCCC3)cc12 | 10.9 | 0.9 | -0.1 | -0.2 | ·
CC(Sc1nnc(-c2ccc(Cl)cc2Cl)n1Cc1ccccc1)C(=O)Nc1nccs1 (centres undefined) | -45.6* | 0.1 | 1.3 | 1.8 | 11.0
O=C(Cn1cnc2c(NCc3ccccc3)ncnc21)NCCCN1CCCC1=O | · | · | 34.3* | · | 23.7
COc1ccc(CC(=O)Nc2ccc(S(=O)(=O)N(C)C3CCN(C)CC3)cc2)cc1 | 9.3 | 20.9 | -21.1 | -2.2 | -3.4
COc1cccc(/C=C/C(=O)OCC(=O)NC2CC2)c1OC | · | · | 6.9 | · | -8.7
O=C(N/N=C/c1ccccn1)c1cc(-c2ccc(Cl)cc2)nc2ccccc12 | 5.2 | 0.7 | -26.4 | 3.7 | -66.7*
COCCNC(=O)C[C@H]1C[C@H]2c3cc(NS(=O)(=O)c4ccc(F)cc4)ccc3O[C@H]2[C@H](CO)O1 | · | · | 4.8 | · | 15.5
O=C(C1CCN(c2ncnc3c2nc2n3CCCCC2)CC1)N1CCN(c2ccc(F)cc2)CC1 | -7.1 | 1.9 | 48.1*! | -7.8 | -0.2
Cn1c(=O)[nH]c(=O)c2c1nc(SCC(O)CO)n2Cc1ccccc1Cl (centres undefined) | -64.0* | 0.8 | -8.9 | -3.2 | -18.0
COc1ccc(CC(=O)NCc2nnc(SCC(=O)c3ccc(OC)cc3)n2C)cc1 | 0.5 | -0.3 | -5.5 | 2.7 | 23.9
COc1ccc(N2CCN(C(=O)c3oc4ccccc4c3NC(=O)CCc3cc(OC)no3)CC2)cc1 | -2.6 | 0.2 | 4.2 | -2.5 | 8.4
O=C(NCc1ccco1)c1ccc(COc2cc(Cl)ccc2Cl)cc1 | -3.2 | 12.4 | -5.8 | -8.2 | -4.2
CCOc1ccc(CNC2CCCCCCC2)cc1OC | -4.6 | 6.6 | -15.6 | -1.9 | -14.6
CCCCCCOc1ccc(N2C(=O)CC(SCCN)C2=O)cc1 (centres undefined) | -16.2 | 64.3* | 1.7 | -8.2 | 3.3
Cc1sc2nc(SCC(=O)N3CCCC3)[nH]c(=O)c2c1C | -33.5* | -2.3 | -7.6 | 17.8 | -18.5
Cc1ccc(S(=O)(=O)N2C(c3ccc(Cl)c(Cl)c3)CC=C(C(=O)O)C2c2cccc(Cl)c2)cc1 (centres undefined) | · | · | 1.0 | · | -6.9
COc1ccccc1NC(=O)c1sc2nc3c(cc2c1N)CN(Cc1ccccc1)CC3 | -9.6 | 0.0 | -8.7 | 0.2 | ·
Cc1ccc(NC(=O)CSCC(=O)NC2(C)CCS(=O)(=O)C2)cc1 (centres undefined) | -40.1* | 4.0 | -4.1 | · | 1.5
